Screening data deposited in PubChem BioAssay by National Center for Advancing Translational Sciences (NCATS).
Compounds with a hit are over-represented: about 5.2% of the library has one in this group of screens.
Coupling enz – coupling enzyme interference in Giardia aldolase counter-screen | activity change, negative = inhibition, % at 58.2 µM, hits read low | AID 2472 | coupling enzyme system counterscreen, AmpLite Red fluorescence | actives 0.67% (n = 290,000); in the data active = activity change below about -30%
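Counterscreen lacking aldolase: glyceraldehyde-3-phosphate coupling-enzyme reagent preincubated 10 min at RT with compound (at 57.5 uM final), then substrate/coupling system with AmpLite Red added; fluorescence read at 525/598 nm after 20 min RT.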
Tau ThT inhib – tau fibrillization inhibition (ThT binding) | Potency, µM (top dose mostly 57.4 µM), for inactives: at the highest dose activity, negative = inhibition, usual class: inhibitors | recombinant tau K18 P301L, heparin-induced fibrillization, ThT fluorescence | actives 2.1% (n = 270,000) | P10636 | AID 1460; also: potency is read from the fitted curve at half-maximal effect; nearly all actives have a fitted effect of over 55% in size
Target sequence (P10636 561-689 P618L limits assumed): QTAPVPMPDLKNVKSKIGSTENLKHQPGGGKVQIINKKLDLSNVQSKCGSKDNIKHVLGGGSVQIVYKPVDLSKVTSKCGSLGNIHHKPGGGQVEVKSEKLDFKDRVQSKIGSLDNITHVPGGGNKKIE
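ThT emission at 510 nm, taken 1 hr after adding 30 uM dye, quantifies aggregates formed when 20 uM heparin acts on human tau K18 P301L for 6 hr at 37 C.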
Tau fibril FP – tau fibrillization inhibition (FP). Potency, µM (highest dose often 57.7 µM), for the others: at the top dose activity, negative = inhibition, most hits filed as inhibitors. actives 0.39% (n = 280,000). P10636. K18 P301L tau heparin fibrillization, Alexa594 FP, 6 h; also: potency is read from the fitted curve at half-maximal effect; nearly all actives have a fitted effect of over 55% in size
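Read-out: fluorescence polarization of Alexa 594-labeled tau (0.24 uM), 555 nm excitation, 632 nm emission. Mixtures held 15 uM unlabeled K18 P301L, compound and 20 uM heparin, pH 7 acetate buffer, incubated 6 hr at 37 C.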
Tau fluor cs – counter-screen for tau fibril formation inhibitors | tau K18 P301L (four-repeat tau fragment) Alexa594 fluorescence, heparin fibrillization | Potency, µM (titrated, usually from 57.7 µM), without a hit: top-dose activity change, negative = decrease | actives 0.93% (n = 280,000); also: potency is read from the fitted curve at half-maximal effect; nearly all actives have a fitted effect of over 55% in size
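Human K18 P301L tau (15 uM unlabeled plus 0.24 uM Alexa 594-labeled, final) in 100 mM sodium acetate pH 7 was mixed with compound and 20 uM heparin and incubated 6 hr at 37 C.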
Sfp inh – blocks B. subtilis Sfp PPTase activity | Q9F4F7 | Biochemical Sfp PPTase activity, qHTS | Potency, µM, inactives show largest response in the series, negative = inhibition, actives largely listed as inhibitors | actives 3.5% (n = 310,000) | AID 1490;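 also: the enzyme is Sfp with the accession as filed and its product quenches rhodamine fluorescence; potency is read from the fitted curve at half-maximal effect; 0% = enzyme reaction without inhibitor and -100% = no enzyme wells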
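With Hepes-Na pH 7.6 buffer containing 10 mM MgCl2, Sfp (15 nM) modified BHQ-2-YbbR (12.5 uM) using rhodamine-CoA (5 uM). Two reads 30 minutes apart at 525/598 nm yielded each well's rate.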
Active calls of the source: *; u = inconclusive; x = no result given; [ ] = dose if it differs, or a comment. Unless noted, calls follow the shape of the dose curve; as a rule, active = well fitted curve in the direction sought with a large enough effect; inconclusive = small, poorly fitted or top-dose-only effect, or another doubt; inactive = no such curve, though single readings can be large; an effect the other way counts as inactive or inconclusive. Unless noted, % is scaled to controls: 0 for no effect and ±100 for the full control effect.

SMILES	Coupling enz	Tau ThT inhib	Tau fibril FP	Tau fluor cs	Sfp inh
O=C(Nc1ccc(Cl)cc1)C(Cl)C(=O)c1ccccc1 (stereo not drawn)	0	x	x	x	28µM*
O=S(=O)(c1cccc(C(F)(F)F)c1)n1c(/C=C/c2ccccc2)nc2ccccc21	x	3%	u	-15%	x
CCOc1cc(/C=C2\C(=O)ON=C2c2ccccc2)cc(Br)c1O	0	x	x	x	79µM*
O=C1C2ON(c3ccc(Cl)cc3)C(c3ccco3)C2C(=O)N1c1ccccc1 (stereo not drawn)	-7	0%	-3%	-6%	32µM*
COc1ccc(Nc2ncccc2C(=O)Nc2ccccc2)cc1	-15	-4%	-4%	-4%	-13%
CCc1ccccc1NC(=O)Cn1c(C(=O)OC)cc2oc(C)cc21	x	u	3%	9%	x
CCc1ccc(-n2c(SCc3cccc(F)c3)nc3[nH]ncc3c2=O)cc1	x	-10%	-11%	-29%	x
COc1ccc(C(=O)Cc2cc(OC)c(OC)cc2[N+](=O)[O-])c(OC)c1	6	-8%	-1%	-9%	14%
Cc1ccccc1-c1cncnc1NCc1cccs1	14	x	x	x	2%
O=C(CSc1nc(-c2ccccc2)ns1)N1CCOCC1	3	-6%	0%	-15%	40µM*
COc1ccc(NC(=O)Nc2nc3ccccc3s2)cc1	1	u	u	8.9µM*[quencher]	0%
CCOC(=O)c1sc(N2C(=O)C(O)=C(C(=O)c3ccco3)C2c2ccc(C)o2)nc1C (stereo not drawn)	2	x	x	x	40µM*
CC(=O)Nc1ccc(/C=C2\Sc3ccccc3C2=O)cc1	4	u	1%	-10%	16%
CN(CC#CC1(O)c2ccccc2-c2ccccc21)Cc1ccccc1	5	5%	-3%	2%	45µM*
O=C(O)CC(C(=O)O)N1C(=O)/C(=C/C=C/c2ccco2)SC1=S (stereo not drawn)	-3	13µM*	u	-22%	22µM*
Cc1ccccc1-c1cc(Nc2ccc(F)cc2)ncn1	2	6%	-3%	-28%	-4%
COc1ccc2c(c1)OCC1=C2CCC2(C)C(=O)CC=C12 (stereo not drawn)	-34*	20µM*	u	u	20µM*
CC(=O)N1c2ccc(S(=O)(=O)NCC3CCC(C(=O)Nc4cccc(F)c4)CC3)cc2CC1C (stereo not drawn)	x	1%	4%	-14%	x
c1ccc(CSc2ccc(-c3ccco3)nn2)cc1	0	-18%	-2%	-9%	32µM*
COc1ccccc1CNc1ccnc(-c2ccc(N(C)C)cc2)n1	-8	x	x	x	u
Cc1cccn2c(=O)c3cc(C(=O)NCCc4ccccc4)c(=N)n(CCCn4ccnc4)c3nc12	7	11µM*	25µM*	11µM*[quencher]	9%
Oc1cccc2cnccc12	-9	-8%	-3%	-9%	2%
Cc1cccc2cc(C(c3nnnn3C3CCCC3)N3CCOCC3)c(=O)[nH]c12 (stereo not drawn)	9	-13%	-6%	-4%	-1%
O=C(O)CCNC(=O)/C(=C\c1ccco1)NC(=O)c1ccco1	-10	x	x	x	79µM*
COc1ccc2[nH]cc(CCNc3nc(-c4cccnc4)nc4ccccc34)c2c1	-1	x	x	x	-30%
SMILES	Coupling enz	Tau ThT inhib	Tau fibril FP	Tau fluor cs	Sfp inh
CO[C@H]1COC(=O)C/C=C\[C@H](C)[C@@H](OC)COC(=O)[C@@H](C)COC(=O)C/C=C\[C@@H]1C	3	-7%[11.5 µM]	1%[11.6 µM]	-2%[11.6 µM]	31%
CCOc1ccccc1NC(=S)/C(=C(\[O-])c1ccc2c(c1)OCCO2)[n+]1ccc(CC)cc1	-8	u	u	-19%	u
CC(C)(CO)NC(=S)NCc1ccco1	-26	u	-20%	-26%	16µM*
N#CC1=C(N)C(C#N)(C#N)C(c2ccncc2)C2CN(C(=O)OCc3ccccc3)CC=C12 (stereo not drawn)	2	25µM*	u	-15%	17%
COc1cc(OC)cc(-c2nnc3n2N=C(c2cc(OC)ccc2OC)CS3)c1	-1	x	x	x	-6%
CCCCn1c(=NC(=O)C(C)(C)Oc2ccc(Cl)cc2)c(C(=O)OCC)cc2c(=O)n3ccccc3nc21	x	-13%	3%	-15%	x
Cc1ccccc1-n1c(-c2ccc(=O)[nH]n2)n[nH]c1=S	1	-5%	4%	-1%	71µM*
C=CCN(C(=O)CSc1nc2c(sc3ccccc32)c(=O)n1CCN(CC)CC)c1ccccc1	1	u	u	-22%	50µM*
N#CCCSc1ccccc1NC(=O)c1ccc(S(=O)(=O)N2CCCC2)cc1	3	-12%	-11%	-13%	5.6µM*
S=C(Nc1ccccc1)Nc1ccc(OCc2ccc(Cl)cc2Cl)cc1	-2	u	-1%	14µM*[quencher]	-8%
Oc1ccc(N2CCN(Cc3cc4c(cc3Br)OCCO4)CC2)cc1	1	x	x	x	50µM*
CCN(CC)CCN1C(=O)C(O)=C(C(=O)c2cccs2)C1c1ccccn1 (stereo not drawn)	-14	u	-13%	-14%	56µM*
O=c1[nH]cnc2c1sc(=S)n2-c1ccccc1	4	-17%	-7%	-3%	18µM*
O=C(Nc1nc2ccc(F)cc2s1)C1CCN(S(=O)(=O)c2cc([N+](=O)[O-])ccc2Cl)CC1	-11	u	u	7.1µM*[quencher]	u
COc1ccnc(CS(=O)c2nc3ccc(OC(F)F)cc3[nH]2)c1OC (stereo not drawn)	2	25µM*	u	-30%	-69%
CCc1nc(SCC(=O)c2cccs2)c2oc3ccccc3c2n1	3	-22%	-7%	-25%	35µM*
Cn1c2ccccc2c2ncn(Cc3ccco3)c(=O)c21	-1	12%	3%	-2%	-2%
c1ccc(Oc2nc(-c3ccccn3)nc3ccccc23)cc1	1	u	-15%	-18%	u
S=c1c2c(nc3nc[nH]n13)CCC2	-36*	-6%	-5%	1%	14µM*
CC(=O)OCC1OC(C#Cc2ccc(Cl)cc2)C=CC1OC(C)=O (stereo not drawn)	2	-14%[11.5 µM]	0%[11.6 µM]	-15%[11.6 µM]	8%
CCOc1ccc(Nc2nc(N)c([N+](=O)[O-])c(NCc3ccccc3)n2)cc1	1	u	14%	14µM*[quencher]	8%
COc1ccc(C)cc1Nc1n[n+](-c2ccccc2)c(-c2ccc(N(C)C)cc2)s1	0	x	x	x	20µM*
COc1ccccc1Nc1nc(C)cc(C)c1C(N)=O	1	-3%	5%	1%	24%
O=C(Nc1cccc(Br)c1)Nc1nc2c(s1)CCCCCC2	x	-8%	u	3.5µM*[quencher]	x
CC(=O)c1ccc2c(c1)C1C=CCC1C(C(=O)O)N2 (stereo not drawn)	3	11%	2%	14%	-20%
COc1ccccc1-c1nc(SCC(=O)NCc2ccc(C)cc2)c2c(=O)n(C)c(=O)n(C)c2n1	x	4%	2%	4%	x
